Test results taken from the supplement of paper PMC4466140.

B1: unnamed (peptide)
chain: QFDLKMPSKPIHNLK

target: AgAbp1; assay: SPOT peptide array binding signal intensity (averaged, normalized) (arbitrary units (background-subtracted, floor 0; scale differs between SH3 domains)); higher = stronger binding of the SH3 domain to the peptide
Summary of the method: (§1)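 Cellulose membranes carried synthetic 15-mer peptides with cysteines swapped for serines. These were incubated overnight at 4°C with 10 μg/ml of GST-fused SH3 domains from four yeast species in TBS-based blocking buffer. Binding signal, detected with anti-GST antibody and quantified in Genespotter, is the normalized, background-subtracted spot intensity averaged over replicates, in arbitrary units specific to each domain.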

Row | Binder | SPOT peptide array binding signal intensity
1 | B1 | ≤ 0

target: AgBbc1; assay: as above
Summary of the method: as §1

Row | Binder | SPOT peptide array binding signal intensity
2 | B1 | 0.5

target: AgBem1-D1; assay: as above
Summary of the method: as §1

Row | Binder | SPOT peptide array binding signal intensity
3 | B1 | 103

target: AgBzz1-D1; assay: as above
Summary of the method: as §1

Row | Binder | SPOT peptide array binding signal intensity
4 | B1 | 3.5

target: AgBzz1-D2; assay: as above
Summary of the method: as §1

Row | Binder | SPOT peptide array binding signal intensity
5 | B1 | ≤ 0

target: AgCyk3; assay: as above
Summary of the method: as §1

Row | Binder | SPOT peptide array binding signal intensity
6 | B1 | ≤ 0

target: AgFus1; assay: as above
Summary of the method: as §1

Row | Binder | SPOT peptide array binding signal intensity
7 | B1 | 48.5

target: AgHof1; assay: as above
Summary of the method: as §1

Row | Binder | SPOT peptide array binding signal intensity
8 | B1 | ≤ 0

target: AgHse1; assay: as above
Summary of the method: as §1

Row | Binder | SPOT peptide array binding signal intensity
9 | B1 | 85.5

target: AgLsb1; assay: as above
Summary of the method: as §1

Row | Binder | SPOT peptide array binding signal intensity
10 | B1 | ≤ 0

target: AgLsb4; assay: as above
Summary of the method: as §1

Row | Binder | SPOT peptide array binding signal intensity
11 | B1 | 3.5

target: AgMyo5; assay: as above
Summary of the method: as §1

Row | Binder | SPOT peptide array binding signal intensity
12 | B1 | ≤ 0

target: AgNbp2; assay: as above
Summary of the method: as §1

Row | Binder | SPOT peptide array binding signal intensity
13 | B1 | 63.5

target: AgRvs167; assay: as above
Summary of the method: as §1

Row | Binder | SPOT peptide array binding signal intensity
14 | B1 | 0.333

target: AgSho1; assay: as above
Summary of the method: as §1

Row | Binder | SPOT peptide array binding signal intensity
15 | B1 | 57

target: AgSla1-D1-D2; assay: as above
Summary of the method: as §1

Row | Binder | SPOT peptide array binding signal intensity
16 | B1 | ≤ 0

target: AgSla1-D3; assay: as above
Summary of the method: as §1

Row | Binder | SPOT peptide array binding signal intensity
17 | B1 | ≤ 0

target: CaAbp1-D1; assay: as above
Summary of the method: as §1

Row | Binder | SPOT peptide array binding signal intensity
18 | B1 | ≤ 0

target: CaAbp1-D2; assay: as above
Summary of the method: as §1

Row | Binder | SPOT peptide array binding signal intensity
19 | B1 | ≤ 0

target: CaBbc1; assay: as above
Summary of the method: as §1

Row | Binder | SPOT peptide array binding signal intensity
20 | B1 | 9.5

target: CaBem1-D1; assay: as above
Summary of the method: as §1

Row | Binder | SPOT peptide array binding signal intensity
21 | B1 | 25

target: CaBzz1-D1; assay: as above
Summary of the method: as §1

Row | Binder | SPOT peptide array binding signal intensity
22 | B1 | ≤ 0

target: CaBzz1-D2; assay: as above
Summary of the method: as §1

Row | Binder | SPOT peptide array binding signal intensity
23 | B1 | 8

target: CaCyk3; assay: as above
Summary of the method: as §1

Row | Binder | SPOT peptide array binding signal intensity
24 | B1 | 1.5

target: CaFus1; assay: as above
Summary of the method: as §1

Row | Binder | SPOT peptide array binding signal intensity
25 | B1 | 446

target: CaHof1; assay: as above
Summary of the method: as §1

Row | Binder | SPOT peptide array binding signal intensity
26 | B1 | ≤ 0

target: CaHse1; assay: as above
Summary of the method: as §1

Row | Binder | SPOT peptide array binding signal intensity
27 | B1 | 49.8

target: CaLsb1; assay: as above
Summary of the method: as §1

Row | Binder | SPOT peptide array binding signal intensity
28 | B1 | ≤ 0

target: CaLsb4; assay: as above
Summary of the method: as §1

Row | Binder | SPOT peptide array binding signal intensity
29 | B1 | 142

target: CaMyo5; assay: as above
Summary of the method: as §1

Row | Binder | SPOT peptide array binding signal intensity
30 | B1 | 8

target: CaNbp2; assay: as above
Summary of the method: as §1

Row | Binder | SPOT peptide array binding signal intensity
31 | B1 | 202

target: CaRvs167; assay: as above
Summary of the method: as §1

Row | Binder | SPOT peptide array binding signal intensity
32 | B1 | 1.67

target: CaRvs167-3; assay: as above
Summary of the method: as §1

Row | Binder | SPOT peptide array binding signal intensity
33 | B1 | ≤ 0

target: CaSho1; assay: as above
Summary of the method: as §1

Row | Binder | SPOT peptide array binding signal intensity
34 | B1 | 376

target: CaSla1-D1-D2; assay: as above
Summary of the method: as §1

Row | Binder | SPOT peptide array binding signal intensity
35 | B1 | 68

target: CaSla1-D3; assay: as above
Summary of the method: as §1

Row | Binder | SPOT peptide array binding signal intensity
36 | B1 | 77

target: ScAbp1; assay: as above
Summary of the method: as §1

Row | Binder | SPOT peptide array binding signal intensity
37 | B1 | ≤ 0

target: ScBbc1; assay: as above
Summary of the method: as §1

Row | Binder | SPOT peptide array binding signal intensity
38 | B1 | 0.25

target: ScBem1-D1; assay: as above
Summary of the method: as §1

Row | Binder | SPOT peptide array binding signal intensity
39 | B1 | ≤ 0

target: ScBzz1-D1; assay: as above
Summary of the method: as §1

Row | Binder | SPOT peptide array binding signal intensity
40 | B1 | ≤ 0

target: ScBzz1-D2; assay: as above
Summary of the method: as §1

Row | Binder | SPOT peptide array binding signal intensity
41 | B1 | 3.5

target: ScCyk3; assay: as above
Summary of the method: as §1

Row | Binder | SPOT peptide array binding signal intensity
42 | B1 | ≤ 0

target: ScFus1; assay: as above
Summary of the method: as §1

Row | Binder | SPOT peptide array binding signal intensity
43 | B1 | 70

target: ScHof1; assay: as above
Summary of the method: as §1

Row | Binder | SPOT peptide array binding signal intensity
44 | B1 | 0.5

target: ScHse1; assay: as above
Summary of the method: as §1

Row | Binder | SPOT peptide array binding signal intensity
45 | B1 | 57

target: ScLsb1; assay: as above
Summary of the method: as §1

Row | Binder | SPOT peptide array binding signal intensity
46 | B1 | 9

target: ScLsb2; assay: as above
Summary of the method: as §1

Row | Binder | SPOT peptide array binding signal intensity
47 | B1 | 1

target: ScLsb3; assay: as above
Summary of the method: as §1

Row | Binder | SPOT peptide array binding signal intensity
48 | B1 | 74

target: ScLsb4; assay: as above
Summary of the method: as §1

Row | Binder | SPOT peptide array binding signal intensity
49 | B1 | 21

target: ScMyo3; assay: as above
Summary of the method: as §1

Row | Binder | SPOT peptide array binding signal intensity
50 | B1 | ≤ 0

target: ScMyo5; assay: as above
Summary of the method: as §1

Row | Binder | SPOT peptide array binding signal intensity
51 | B1 | ≤ 0

target: ScNbp2; assay: as above
Summary of the method: as §1

Row | Binder | SPOT peptide array binding signal intensity
52 | B1 | 79.5

target: ScPex13; assay: as above
Summary of the method: as §1

Row | Binder | SPOT peptide array binding signal intensity
53 | B1 | 23.8

target: ScRvs167; assay: as above
Summary of the method: as §1

Row | Binder | SPOT peptide array binding signal intensity
54 | B1 | 2.83

target: ScSho1; assay: as above
Summary of the method: as §1

Row | Binder | SPOT peptide array binding signal intensity
55 | B1 | 198

target: ScSla1-D1-D2; assay: as above
Summary of the method: as §1

Row | Binder | SPOT peptide array binding signal intensity
56 | B1 | 59

target: ScSla1-D3; assay: as above
Summary of the method: as §1

Row | Binder | SPOT peptide array binding signal intensity
57 | B1 | 150

target: SpAbp1-D1; assay: as above
Summary of the method: as §1

Row | Binder | SPOT peptide array binding signal intensity
58 | B1 | 0.5

target: SpBbc1; assay: as above
Summary of the method: as §1

Row | Binder | SPOT peptide array binding signal intensity
59 | B1 | 1.5

target: SpBzz1-D1; assay: as above
Summary of the method: as §1

Row | Binder | SPOT peptide array binding signal intensity
60 | B1 | 104

target: SpBzz1-D2; assay: as above
Summary of the method: as §1

Row | Binder | SPOT peptide array binding signal intensity
61 | B1 | ≤ 0

target: SpCyk3; assay: as above
Summary of the method: as §1

Row | Binder | SPOT peptide array binding signal intensity
62 | B1 | ≤ 0

target: SpHof1; assay: as above
Summary of the method: as §1

Row | Binder | SPOT peptide array binding signal intensity
63 | B1 | 9

target: SpHof1-2; assay: as above
Summary of the method: as §1

Row | Binder | SPOT peptide array binding signal intensity
64 | B1 | 11.8

target: SpHof1-3; assay: as above
Summary of the method: as §1

Row | Binder | SPOT peptide array binding signal intensity
65 | B1 | ≤ 0

target: SpHse1; assay: as above
Summary of the method: as §1

Row | Binder | SPOT peptide array binding signal intensity
66 | B1 | 136

target: SpLsb1; assay: as above
Summary of the method: as §1

Row | Binder | SPOT peptide array binding signal intensity
67 | B1 | ≤ 0

target: SpLsb4; assay: as above
Summary of the method: as §1

Row | Binder | SPOT peptide array binding signal intensity
68 | B1 | 318

target: SpMyo1; assay: as above
Summary of the method: as §1

Row | Binder | SPOT peptide array binding signal intensity
69 | B1 | ≤ 0

target: SpNbp2; assay: as above
Summary of the method: as §1

Row | Binder | SPOT peptide array binding signal intensity
70 | B1 | 74.5

target: SpPex13; assay: as above
Summary of the method: as §1

Row | Binder | SPOT peptide array binding signal intensity
71 | B1 | 1

target: SpRvs167; assay: as above
Summary of the method: as §1

Row | Binder | SPOT peptide array binding signal intensity
72 | B1 | ≤ 0

target: SpSla1-D1-D2; assay: as above
Summary of the method: as §1

Row | Binder | SPOT peptide array binding signal intensity
73 | B1 | 5

target: SpSla1-D3; assay: as above
Summary of the method: as §1

Row | Binder | SPOT peptide array binding signal intensity
74 | B1 | 30
